Measured values: the supplement of paper PMC10849652
The full data set covers some 7,900 targets. This sample favours those with a hit. About 0.6% of all pairs of compound and target were hits.

compound: COC(=O)N[C@@H](C)CNc1nccc(-c2cn(C(C)C)nc2-c2cc(Cl)cc(NS(C)(=O)=O)c2F)n1 [encorafenib]; assay: log2 fold change, soluble protein after heating vs DMSO (PISA); higher = thermal stabilisation; K562 cells, 10 uM, 30 min; active = over 0.2 and 3.5 SD of the protein, either way, in both replicates (recomputed)
Procedure, shortened: (§1)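 K562 cells (2×10^6 cells/mL) were treated with 10 μM compound for 30 min, and aliquots were heated for 3 min over 48°C-58°C. Pooled aliquots were extracted in PBS with 0.5% NP-40 at 4°C, and the supernatant after 21,000xg for 90 min was measured by TMTpro 16plex LC-MS/MS with channel sums equalised. Reported thermal stability, relative to control samples and from duplicates, is a log2 fold change.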

Chain of UniProt Q9BQD3 (Q9BQD3 whole entry, looked up): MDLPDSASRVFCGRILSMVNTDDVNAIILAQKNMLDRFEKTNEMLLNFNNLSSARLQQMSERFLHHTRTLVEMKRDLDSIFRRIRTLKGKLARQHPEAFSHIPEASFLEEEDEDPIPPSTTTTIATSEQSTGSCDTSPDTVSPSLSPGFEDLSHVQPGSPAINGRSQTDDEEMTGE
Chain of UniProt Q96PV6 (Q96PV6 whole entry, looked up): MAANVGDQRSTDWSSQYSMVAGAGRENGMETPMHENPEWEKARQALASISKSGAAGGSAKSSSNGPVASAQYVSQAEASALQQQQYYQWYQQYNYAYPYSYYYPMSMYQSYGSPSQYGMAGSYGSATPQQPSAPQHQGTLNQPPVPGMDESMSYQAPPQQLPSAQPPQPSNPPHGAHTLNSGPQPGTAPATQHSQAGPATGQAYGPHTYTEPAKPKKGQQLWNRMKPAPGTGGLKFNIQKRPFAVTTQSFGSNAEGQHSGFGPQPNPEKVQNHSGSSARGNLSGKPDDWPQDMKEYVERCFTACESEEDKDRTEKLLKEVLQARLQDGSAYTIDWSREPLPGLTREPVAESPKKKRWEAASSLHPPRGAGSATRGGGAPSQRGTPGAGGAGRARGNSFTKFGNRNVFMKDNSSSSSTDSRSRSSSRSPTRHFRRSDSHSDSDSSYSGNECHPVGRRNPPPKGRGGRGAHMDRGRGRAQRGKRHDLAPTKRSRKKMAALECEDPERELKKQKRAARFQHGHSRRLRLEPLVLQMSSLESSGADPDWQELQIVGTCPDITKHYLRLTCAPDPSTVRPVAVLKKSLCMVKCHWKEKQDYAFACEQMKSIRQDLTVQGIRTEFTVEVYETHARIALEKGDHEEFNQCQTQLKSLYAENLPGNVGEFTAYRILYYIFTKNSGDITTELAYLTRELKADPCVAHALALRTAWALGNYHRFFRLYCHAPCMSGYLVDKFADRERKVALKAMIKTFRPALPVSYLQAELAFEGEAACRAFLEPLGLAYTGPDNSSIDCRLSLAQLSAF
Chain of UniProt O43934 (O43934 whole entry, looked up): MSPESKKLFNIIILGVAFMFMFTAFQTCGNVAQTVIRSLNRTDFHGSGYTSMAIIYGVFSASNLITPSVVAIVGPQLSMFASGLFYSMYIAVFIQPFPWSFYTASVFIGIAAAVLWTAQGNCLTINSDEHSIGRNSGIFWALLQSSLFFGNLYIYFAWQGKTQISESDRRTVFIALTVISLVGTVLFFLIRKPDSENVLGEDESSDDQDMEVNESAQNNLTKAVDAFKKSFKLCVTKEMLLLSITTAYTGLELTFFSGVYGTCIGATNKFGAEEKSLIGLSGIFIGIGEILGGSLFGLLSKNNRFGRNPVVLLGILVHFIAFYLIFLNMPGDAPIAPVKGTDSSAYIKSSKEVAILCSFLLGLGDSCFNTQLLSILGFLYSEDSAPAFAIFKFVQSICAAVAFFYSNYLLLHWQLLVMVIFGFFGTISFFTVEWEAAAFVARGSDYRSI
Chain of UniProt P43361 (P43361 whole entry, looked up): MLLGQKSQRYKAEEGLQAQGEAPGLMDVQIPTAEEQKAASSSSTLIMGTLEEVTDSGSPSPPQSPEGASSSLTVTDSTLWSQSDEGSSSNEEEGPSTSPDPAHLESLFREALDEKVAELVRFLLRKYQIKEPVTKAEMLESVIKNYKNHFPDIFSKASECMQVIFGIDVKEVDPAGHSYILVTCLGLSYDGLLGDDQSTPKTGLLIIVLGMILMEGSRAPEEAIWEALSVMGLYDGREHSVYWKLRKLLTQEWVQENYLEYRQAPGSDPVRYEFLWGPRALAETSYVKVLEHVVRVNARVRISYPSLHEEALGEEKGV
Chain of UniProt Q9Y2E5 (Q9Y2E5 whole entry, looked up): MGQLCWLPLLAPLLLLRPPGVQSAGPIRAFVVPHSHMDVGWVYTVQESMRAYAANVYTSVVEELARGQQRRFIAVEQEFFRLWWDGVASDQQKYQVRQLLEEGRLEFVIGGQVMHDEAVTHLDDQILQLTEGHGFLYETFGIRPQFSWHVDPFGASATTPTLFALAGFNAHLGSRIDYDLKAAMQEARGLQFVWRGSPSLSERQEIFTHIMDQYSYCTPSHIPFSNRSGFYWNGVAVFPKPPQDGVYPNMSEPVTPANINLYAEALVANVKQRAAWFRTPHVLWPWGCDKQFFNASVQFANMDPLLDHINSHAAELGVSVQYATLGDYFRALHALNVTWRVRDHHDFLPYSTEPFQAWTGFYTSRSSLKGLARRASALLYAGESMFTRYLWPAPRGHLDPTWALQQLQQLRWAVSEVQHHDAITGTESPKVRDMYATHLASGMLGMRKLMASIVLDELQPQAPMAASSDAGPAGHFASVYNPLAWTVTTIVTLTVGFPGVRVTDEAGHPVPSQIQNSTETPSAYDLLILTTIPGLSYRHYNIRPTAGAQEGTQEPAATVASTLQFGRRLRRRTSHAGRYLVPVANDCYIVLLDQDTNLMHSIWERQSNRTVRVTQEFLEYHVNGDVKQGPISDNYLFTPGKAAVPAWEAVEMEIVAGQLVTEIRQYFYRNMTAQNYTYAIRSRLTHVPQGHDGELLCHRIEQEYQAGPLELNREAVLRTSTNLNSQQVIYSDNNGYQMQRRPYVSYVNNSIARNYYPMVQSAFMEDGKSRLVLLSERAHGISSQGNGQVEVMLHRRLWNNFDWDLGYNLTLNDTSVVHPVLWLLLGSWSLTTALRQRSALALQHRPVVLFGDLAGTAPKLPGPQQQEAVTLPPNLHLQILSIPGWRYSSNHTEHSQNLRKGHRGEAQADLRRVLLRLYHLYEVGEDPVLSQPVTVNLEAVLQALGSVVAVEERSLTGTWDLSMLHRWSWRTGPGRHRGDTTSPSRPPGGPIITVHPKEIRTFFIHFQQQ
Chain of UniProt Q9H6K1 (Q9H6K1 whole entry, looked up): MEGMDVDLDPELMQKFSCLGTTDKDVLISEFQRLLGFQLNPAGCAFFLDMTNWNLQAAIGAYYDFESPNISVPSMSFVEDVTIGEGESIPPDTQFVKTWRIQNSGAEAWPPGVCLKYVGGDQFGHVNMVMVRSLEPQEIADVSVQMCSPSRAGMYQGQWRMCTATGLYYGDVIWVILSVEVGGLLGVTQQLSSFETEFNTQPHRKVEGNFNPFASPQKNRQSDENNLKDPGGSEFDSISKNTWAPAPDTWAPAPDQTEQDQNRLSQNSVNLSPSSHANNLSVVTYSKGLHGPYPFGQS
Chain of UniProt Q9P244 (Q9P244 whole entry, looked up): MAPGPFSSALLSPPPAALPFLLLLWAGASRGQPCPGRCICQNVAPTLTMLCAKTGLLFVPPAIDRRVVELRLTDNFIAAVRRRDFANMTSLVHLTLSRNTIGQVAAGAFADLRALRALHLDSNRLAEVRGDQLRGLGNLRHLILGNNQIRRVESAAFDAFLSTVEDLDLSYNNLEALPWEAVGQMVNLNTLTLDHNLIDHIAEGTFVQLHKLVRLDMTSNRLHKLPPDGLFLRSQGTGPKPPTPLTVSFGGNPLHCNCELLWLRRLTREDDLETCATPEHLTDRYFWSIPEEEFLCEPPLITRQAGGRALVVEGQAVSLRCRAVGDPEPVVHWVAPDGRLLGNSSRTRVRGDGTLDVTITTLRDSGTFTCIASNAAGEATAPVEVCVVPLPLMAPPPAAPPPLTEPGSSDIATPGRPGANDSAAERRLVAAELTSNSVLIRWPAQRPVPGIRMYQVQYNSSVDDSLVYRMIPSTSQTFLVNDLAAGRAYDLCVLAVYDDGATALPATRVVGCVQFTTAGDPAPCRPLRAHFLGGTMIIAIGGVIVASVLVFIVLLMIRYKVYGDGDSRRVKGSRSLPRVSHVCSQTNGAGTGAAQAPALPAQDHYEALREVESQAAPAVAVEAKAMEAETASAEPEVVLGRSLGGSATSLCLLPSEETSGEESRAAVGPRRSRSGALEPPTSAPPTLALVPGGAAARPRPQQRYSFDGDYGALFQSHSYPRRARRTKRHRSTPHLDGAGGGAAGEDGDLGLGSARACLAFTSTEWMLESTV
Chain of UniProt Q9NVC6 (Q9NVC6 whole entry, looked up): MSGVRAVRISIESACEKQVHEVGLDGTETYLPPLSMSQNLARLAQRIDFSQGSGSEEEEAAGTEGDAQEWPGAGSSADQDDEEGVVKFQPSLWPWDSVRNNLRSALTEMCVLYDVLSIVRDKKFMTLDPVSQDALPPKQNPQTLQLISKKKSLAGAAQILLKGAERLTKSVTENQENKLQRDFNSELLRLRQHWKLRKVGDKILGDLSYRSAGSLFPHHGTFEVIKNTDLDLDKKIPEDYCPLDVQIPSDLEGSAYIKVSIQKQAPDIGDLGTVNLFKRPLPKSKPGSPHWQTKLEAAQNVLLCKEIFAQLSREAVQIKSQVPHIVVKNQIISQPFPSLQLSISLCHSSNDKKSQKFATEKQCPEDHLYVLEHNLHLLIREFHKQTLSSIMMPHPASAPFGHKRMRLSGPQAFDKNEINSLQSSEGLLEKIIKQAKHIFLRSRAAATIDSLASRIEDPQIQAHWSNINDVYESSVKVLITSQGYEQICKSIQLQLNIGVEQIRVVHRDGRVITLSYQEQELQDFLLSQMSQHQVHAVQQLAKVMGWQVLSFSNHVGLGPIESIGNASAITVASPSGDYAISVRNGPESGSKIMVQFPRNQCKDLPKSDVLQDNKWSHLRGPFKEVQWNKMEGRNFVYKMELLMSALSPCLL
Chain of UniProt A4D2B0 (A4D2B0 whole entry, looked up): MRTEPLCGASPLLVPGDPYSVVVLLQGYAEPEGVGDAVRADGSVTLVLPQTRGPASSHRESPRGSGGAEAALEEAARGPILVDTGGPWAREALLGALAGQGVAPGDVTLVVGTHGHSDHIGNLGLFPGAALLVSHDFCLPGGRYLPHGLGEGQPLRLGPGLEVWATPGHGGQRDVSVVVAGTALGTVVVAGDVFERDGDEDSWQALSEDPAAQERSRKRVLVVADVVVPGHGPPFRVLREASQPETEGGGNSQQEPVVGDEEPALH
Chain of UniProt Q86UD3 (Q86UD3 whole entry, looked up): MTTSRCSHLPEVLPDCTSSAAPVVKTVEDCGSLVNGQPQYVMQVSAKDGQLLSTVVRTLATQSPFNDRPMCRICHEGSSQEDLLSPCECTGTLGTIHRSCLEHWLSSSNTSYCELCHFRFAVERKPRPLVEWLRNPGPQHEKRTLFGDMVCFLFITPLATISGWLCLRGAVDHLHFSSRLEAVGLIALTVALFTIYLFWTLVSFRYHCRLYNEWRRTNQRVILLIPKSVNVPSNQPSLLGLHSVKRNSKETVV

log2 fold change, inactive:
MARK2 (UniProt E9PC69) 0.144
ILF3 (UniProt Q12906) 0.081
ING5 (UniProt Q8WYH8) -0.078
MCM10 (UniProt Q7L590) -0.049
MBLAC1 (UniProt A4D2B0) 0.035
MAGEA8 (UniProt P43361) 0.038
KIZ (UniProt Q2M2Z5) -0.038
MAP4K4 isoform 6 (UniProt O95819) 0.049
MELK (UniProt Q14680) 0.06
KCNK5 (UniProt O95279) 0.017
MAN2B2 (UniProt Q9Y2E5) 0.044
MFSD11 (UniProt O43934) -0.047
LENG8 (UniProt Q96PV6) 0.129
LRFN1 (UniProt Q9P244) -0.227
MASTL (UniProt Q96GX5) 0.083
MCOLN3 (UniProt Q8TDD5) -0.026
IP6K1 (UniProt Q92551) 0.094
MARCHF3 (UniProt Q86UD3) 0.097
MED25 isoform 3 (UniProt Q71SY5) 0.083
KXD1 (UniProt Q9BQD3) 0.018
MED17 (UniProt Q9NVC6) -0.081
MAP4 isoform 5 (UniProt P27816) 0.094
ILRUN (UniProt Q9H6K1) 0.045

compound: COC(=O)[C@H](CCSC)NC(=O)C1=C(C=C(C=C1)NC[C@H](CS)N)C2=CC=CC=C2; assay: as above
Procedure, shortened: as §1

log2 fold change, inactive:
MAPK14 (UniProt Q16539) -0.055
ITM2B (UniProt Q9Y287) -0.096
METAP1D (UniProt Q6UB28) 0.006
IL27RA (UniProt Q6UWB1) 0
LPGAT1 (UniProt Q92604) 0.015
KMT2C isoform 3 (UniProt Q8NEZ4) 0.035
LUM (UniProt P51884) 0.283
ITPRID2 (UniProt P28290) 0.059
IMMP1L (UniProt Q96LU5) -0.027
KIF3B (UniProt O15066) -0.043
MED8 isoform 2 (UniProt Q96G25) 0.141
MFSD8 (UniProt Q8NHS3) 0.003
MED22 (UniProt Q15528) 0.097
MARK2 (UniProt E9PC69) -0.028
MCM10 (UniProt Q7L590) -0.007
MBLAC1 (UniProt A4D2B0) -0.02
MAGEA8 (UniProt P43361) -0.038
MAP4K4 isoform 6 (UniProt O95819) -0.036
MAN2B2 (UniProt Q9Y2E5) -0.04
MFSD11 (UniProt O43934) -0.015
LENG8 (UniProt Q96PV6) -0.133
LRFN1 (UniProt Q9P244) -0.069
MASTL (UniProt Q96GX5) 0.079
MED25 isoform 3 (UniProt Q71SY5) -0.111
KXD1 (UniProt Q9BQD3) 0.017
MED17 (UniProt Q9NVC6) 0.055
ILRUN (UniProt Q9H6K1) 0.121
